A selection: hits, their analogues and other compounds. The true share with any hit is near 0.91%.
APE1 inh-1: blocks human APE1 abasic DNA cleavage. actives 0.35% (n = 350,000). recombinant APE1, TAMRA/BHQ-2 abasic DNA cleavage fluorescence. Potency, µM (titrated, usually from 65.8 µM), for inactives: at the highest dose activity change, negative = inhibition, actives largely listed as inhibitors. P27695. AID 2517;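 further: plate controls were vehicle for no effect and reference inhibitor for full effect; nearly all actives have a fitted effect of over 55% in size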
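Step 1: APE1 (0.75 nM) with compound, 15 min RT. Step 2: add 50 nM fluorophore/quencher THF duplex. Step 3: three fluorescence reads 60 s apart (525/598 nm); read 3 minus read 1 = reaction progress.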
BLM helicase inh-1: inhibitors of human Bloom syndrome helicase BLM; actives 0.2% (n = 350,000); P54132; recombinant BLM DNA unwinding, fluorescence dequenching; Potency, µM (doses to about 56.1 µM), inactives show top-dose activity change, negative = inhibition, actives largely listed as inhibitors; AID 2528;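 further: plate controls were vehicle for no effect and no enzyme for full effect; nearly all actives have a fitted effect of over 35% in size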
Target sequence (P54132 whole entry, looked up): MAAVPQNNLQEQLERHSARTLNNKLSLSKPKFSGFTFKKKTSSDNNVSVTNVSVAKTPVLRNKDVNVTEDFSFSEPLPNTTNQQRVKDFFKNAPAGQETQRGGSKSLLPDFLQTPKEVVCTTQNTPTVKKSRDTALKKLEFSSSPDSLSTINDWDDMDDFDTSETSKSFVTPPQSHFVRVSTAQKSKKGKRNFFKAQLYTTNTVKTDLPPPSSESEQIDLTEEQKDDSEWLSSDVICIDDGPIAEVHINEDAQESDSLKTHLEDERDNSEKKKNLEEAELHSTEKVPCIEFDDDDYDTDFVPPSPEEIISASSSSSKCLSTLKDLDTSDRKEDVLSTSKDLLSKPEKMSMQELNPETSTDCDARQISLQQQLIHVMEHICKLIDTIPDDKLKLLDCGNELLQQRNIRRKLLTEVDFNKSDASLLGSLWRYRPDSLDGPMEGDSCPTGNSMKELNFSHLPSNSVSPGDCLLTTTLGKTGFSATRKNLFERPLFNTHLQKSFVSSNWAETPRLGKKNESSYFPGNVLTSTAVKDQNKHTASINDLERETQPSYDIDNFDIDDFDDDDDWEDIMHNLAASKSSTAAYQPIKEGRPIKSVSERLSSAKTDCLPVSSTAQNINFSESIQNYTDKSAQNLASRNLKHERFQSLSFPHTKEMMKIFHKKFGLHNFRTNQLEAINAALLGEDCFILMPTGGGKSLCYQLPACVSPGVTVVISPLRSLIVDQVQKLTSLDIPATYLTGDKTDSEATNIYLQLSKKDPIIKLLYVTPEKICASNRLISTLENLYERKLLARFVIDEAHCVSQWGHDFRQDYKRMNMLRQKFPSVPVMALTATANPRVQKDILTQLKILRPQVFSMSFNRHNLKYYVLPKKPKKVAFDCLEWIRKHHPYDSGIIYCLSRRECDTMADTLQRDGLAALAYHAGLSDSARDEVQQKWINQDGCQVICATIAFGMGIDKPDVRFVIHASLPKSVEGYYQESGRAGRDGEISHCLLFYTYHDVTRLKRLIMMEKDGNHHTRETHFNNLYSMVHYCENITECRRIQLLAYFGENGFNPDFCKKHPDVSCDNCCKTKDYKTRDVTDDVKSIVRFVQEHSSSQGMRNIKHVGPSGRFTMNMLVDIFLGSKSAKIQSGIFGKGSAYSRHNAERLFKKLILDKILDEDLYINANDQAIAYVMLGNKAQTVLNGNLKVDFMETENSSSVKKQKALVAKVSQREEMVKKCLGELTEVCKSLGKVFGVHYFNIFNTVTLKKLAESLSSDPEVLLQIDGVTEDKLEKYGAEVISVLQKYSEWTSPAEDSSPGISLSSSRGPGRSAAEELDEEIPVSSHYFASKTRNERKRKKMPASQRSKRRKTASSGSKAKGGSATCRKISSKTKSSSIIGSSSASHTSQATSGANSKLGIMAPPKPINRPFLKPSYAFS
RECQ1 inh: inhibitors of human RECQ1 DNA helicase | AID 2549 | Potency, µM (series often up to 57.3 µM), for inactives: at the top dose activity, negative = inhibition, most hits filed as inhibitors | RECQ1 DNA unwinding, red fluorescence kinetic read | actives 0.54% (n = 240,000);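 further: plate controls were vehicle for no effect and no enzyme for full effect; nearly all actives have a fitted effect of over 30% in size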
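RECQ1T1 50 nM; forked duplex (20 bp + 30-nt ss tails) 200 nM, ATP 2 mM final; pH 8.0, 2 mM MgCl2, 2.5 ug/ml poly(dI-dC); 15 min compound preincubation; discontinuous kinetic read over 2 h at RT.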
WRN helicase inh-1: inhibitors of human WRN helicase. actives 0.46% (n = 360,000). AID 651768. WRN helicase unwinding, fluorescent forked duplex, kinetic. Potency, µM (series often up to 114 µM), for inactives: top-dose activity change, negative = inhibition, usual class: inhibitors. Q14191; further: on the % scale 0 is the no-effect control and ±100 the full control effect; nearly all actives have a fitted effect of over 55% in size
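Kinetic fluorescence helicase assay: unwinding of a quenched forked DNA duplex (100 nM final) with 2 mM ATP final raises red fluorescence (525/598 nm). Compounds sat 15 min at room temperature with 20 nM WRN beforehand.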
TexasRed fluor: Texas Red fluorescence interference in TRb-SRC2 counter-screen | TRb/SRC2 Texas Red total fluorescence interference | actives 0.29% (n = 280,000) | Potency, µM (highest dose often 106 µM), for inactives: at the top dose fluorescence change, negative = quenching; active means well fitted curve in either direction with a large enough effect; inconclusive means small, poorly fitted or top-dose-only effect; further: on the % scale 0 is the no-effect control and ±100 the full control effect
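Human TRβ ligand-binding domain (0.6 uM) and Texas Red SRC2 peptide (20 nM) in Tris buffer with 1 uM T3 and 5% DMSO were incubated with pinned compound for 5 hr at ambient temperature. Total fluorescence was computed as S + 2P (555/632 nm).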
TRb SRC2 PPI: inhibitors of human thyroid hormone receptor beta-SRC2 interaction; P10828; TRbeta-SRC2 peptide binding, fluorescence polarization; receptor liganded with 1 µM T3; Potency, µM (series often up to 106 µM), inactives show at the top dose activity change, negative = inhibition, hits mostly inhibitors; actives 0.065% (n = 280,000); AID 1469;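 further: plate controls were bound peptide for no effect and peptide without receptor for full effect; nearly all actives have a fitted effect of over 50% in size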
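Compounds were added to 0.6 uM TRb ligand-binding domain and 20 nM Texas Red-labeled SRC2 peptide in Tris buffer containing 1 uM T3, incubated 5 hr at ambient temperature, then read by fluorescence polarization.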
APE1 dye cs: DNA dye displacement counter-screen activity. shares compounds with APE1 inh-1. DNA fluorescent dye displacement counterscreen, fluorescence. Potency, µM (doses to about 28.5 µM), for the others: at the top dose activity change, negative = inhibition, hits mostly inhibitors. actives 7% (n = 480). AID 2564;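 further: loss of thiazole orange fluorescence as the dye is displaced from duplex DNA; 0% = ThO with dsDNA and no compound and -100% = ThO without dsDNA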
EndoIV counter: counter-screen for APE1 inhibitors: inhibitors of E. coli endonuclease IV. shares compounds with APE1 inh-1. E. coli Endo IV, fluorogenic AP-site DNA cleavage. Potency, µM (highest dose often 27.1 µM), for the others: at the highest dose activity change, negative = inhibition, usual class: inhibitors. actives 4% (n = 560);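 further: plate controls were uninhibited enzyme wells for no effect and no enzyme buffer wells for full effect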
APE1 inh-2: APE1 (human) endonuclease inhibition, confirmation; shares compounds with APE1 inh-1; purified APE1, fluorogenic abasic-site DNA cleavage; Potency, µM (series often up to 57.1 µM), without a hit: at the highest dose activity change, negative = inhibition, hits mostly inhibitors; actives 44% (n = 750); AID 2572; further: on the % scale 0 is the no-effect control and ±100 the full control effect; nearly all actives have a fitted effect of over 30% in size
APE1 FP inh: APE1 (human) DNA binding inhibition, fluorescence polarization | shares compounds with APE1 inh-1 | APE1 binding to TAMRA-labelled double-stranded DNA, fluorescence polarization displacement | Potency, µM (highest dose often 28.5 µM), for inactives: top-dose activity, negative = inhibition, most hits filed as inhibitors | actives 7% (n = 480) | AID 2573; further: on the % scale 0 is the no-effect control and ±100 the full control effect
BLM inh: confirmation of inhibitors of human Bloom syndrome helicase BLM; shares compounds with BLM helicase inh-1; BLM DNA unwinding, fluorescence quenching, biochemical; Potency, µM, for inactives: max response, negative = inhibition, most hits filed as inhibitors; actives 40% (n = 220);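 further: strand separation dequenches TAMRA so unwinding raises red fluorescence; series mostly up to about 69 µM; on the % scale 0 is the no-effect control and ±100 the full control effect; nearly all actives have a fitted effect of over 45% in size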
RECQ1 conf: confirmation of human RECQ1 helicase inhibitors. shares compounds with RECQ1 inh. Potency, µM (top dose mostly 229 µM), for inactives: top-dose activity change, negative = inhibition, most hits filed as inhibitors. actives 28% (n = 610). RECQ1 helicase DNA unwinding, fluorescence. AID 2708; further: on the % scale 0 is the no-effect control and ±100 the full control effect; nearly all actives have a fitted effect of over 45% in size
ADP FP counter: ADP displacement flagged in RECQ1 inhibitor counter-screen; actives 27% (n = 530); Potency, µM (series often up to 228 µM), for inactives: top-dose activity change, negative = inhibition, usual class: inhibitors; ADP fluorescence polarization displacement counterscreen; shares compounds with RECQ1 inh; further: on the % scale 0 is the no-effect control and ±100 the full control effect; nearly all actives have a fitted effect of over 45% in size
WRN helicase inh-2: WRN helicase inhibition, cherry-pick retest; shares compounds with WRN helicase inh-1; WRN helicase DNA unwinding, fluorescence kinetic; Potency, µM (series often up to 57.1 µM), inactives show at the top dose activity, negative = inhibition, most hits filed as inhibitors; actives 63% (n = 610); further: nearly all actives have a fitted effect of over 65% in size
TO DNA binding: DNA binding via thiazole orange displacement; shares compounds with WRN helicase inh-1; thiazole orange DNA binding displacement, fluorescence; Potency, µM (titrated, usually from 57.1 µM), without a hit: at the top dose activity change, negative = inhibition, most hits filed as inhibitors; actives 10% (n = 610);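 further: drop in dye fluorescence marks compound binding to DNA; on the % scale 0 is the no-effect control and ±100 the full control effect; nearly all actives have a fitted effect of over 60% in size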
BLM helicase inh-2: counter-screen for WRN helicase inhibitors: human BLM helicase inhibition; Recombinant BLM helicase DNA unwinding, red fluorescence; Potency, µM (series often up to 57.1 µM), for the others: top-dose activity change, negative = inhibition, hits mostly inhibitors; shares compounds with WRN helicase inh-1; actives 60% (n = 610); further: nearly all actives have a fitted effect of over 60% in size
* marks the source's active call; other numbers are inactive results; i = inactive; ? = inconclusive; . = not tested or not shown; ! = repeats disagree; [ ] = another dose, or the depositor's remark. Unless noted, the call rests on the fitted dose curve; in most records, active means well fitted curve in the direction sought with a large enough effect; inconclusive means small, poorly fitted or top-dose-only effect, or another doubt; inactive means no such curve, though single readings can be large; an effect the other way counts as inactive or inconclusive. Potency means the concentration at half of the fitted maximal effect.

SMILES | APE1 inh-1 | BLM helicase inh-1 | RECQ1 inh | WRN helicase inh-1 | TexasRed fluor | TRb SRC2 PPI | BLM inh | others
CC(NC(=O)/C(C#N)=C/c1ccco1)c1ccccc1 (stereo unspecified) | ? | -12% | -3% | 2% | -1% | -2% | .
CSc1nc(N(C)CCO)c2sc3nc(-c4ccco4)c4c(c3c2n1)CCC4 | 0% | 20µM* | ? | 22µM* | -15% | -12% | ?
CCOC(=O)c1ccccc1C | . | . | . | . | -4%[201 µM] | 7%[201 µM] | .
CC(C)(C)n1ncc2c(=O)n(Cc3ccc(Cl)c(OC(F)(F)F)c3)cnc21 | -7% | . | . | . | . | . | .
O=C1NN(c2ccccc2)C(=O)/C1=C\c1coc2ccc(O)cc2c1=O | -2% | -8% | -11% | ? | -5% | 11% | . | WRN helicase inh-2=-22%;TO DNA binding=-11%;BLM helicase inh-2=?
O=C(N/N=C/c1cccc(F)c1)c1cc(-c2ccco2)nc2ccccc12 | 4.5µM* | 11µM* | 22µM* | 56µM* | 32µM*[quencher] | 27% | 5.8µM* | RECQ1 conf=28µM*;ADP FP counter=?
CC(C)c1ccc(NC2CCCN(C(=O)c3ccc(N4CCOCC4)cc3)C2)cc1 (stereo unspecified) | 9% | -6% | . | 0% | . | . | .
COC(=O)c1ccc(CSc2nc3scc(-c4cccs4)c3c(=O)[nH]2)o1 | -8% | 25µM* | -26% | ? | -10% | 5% | ?
COc1ccccc1-n1cnc2c(c1=O)c1nc3ccccc3nc1n2-c1ccc(C)cc1 | 4% | 10µM* | -5% | -2% | -5% | -4% | -1%
CCOc1ccc2nc3cc(NCc4ccc(OC)cc4)ccc3c(N)c2c1 | -22% | 14µM* | . | 35µM* | . | . | 7.3µM*
O=C(CSc1nc(-c2ccccc2)nc2c1Cc1ccccc1O2)Nc1ccc(C(=O)O)cc1 | 1% | 10µM* | 8.9µM* | ? | ? | ? | 13µM* | RECQ1 conf=4%[69.1 µM]
O=C(CCCN1C(=O)/C(=C/c2ccco2)SC1=S)Nc1cccc(C(=O)O)c1 | 7.9µM* | ? | 8.9µM* | 35µM* | -16% | 4% | . | APE1 dye cs=1%;EndoIV counter=106%;APE1 inh-2=?;APE1 FP inh=-9%;RECQ1 conf=71µM*;ADP FP counter=0%[91.9 µM];WRN helicase inh-2=19µM*;TO DNA binding=-8%;BLM helicase inh-2=19µM*
CCOC(=O)C1CCCN(C(=O)c2cc3cc(Br)ccc3oc2=O)C1 (stereo unspecified) | -8% | -3% | i | -10% | -2% | -5% | .
O=C1c2cccc3c(Cl)ccc(c23)C(=O)N1O | ? | -1% | -5% | ? | -2% | 3% | . | APE1 dye cs=-5%;EndoIV counter=-2%;APE1 inh-2=-18%[24.4 µM];APE1 FP inh=-102%
Cc1ccc2nc(N3C(=O)C(O)=C(C(=O)c4ccc(C)o4)C3c3ccco3)sc2c1 (stereo unspecified) | -4% | . | . | -5% | . | . | .
COC(=O)c1c(NC(=O)COC(=O)c2ccc(NC(=O)CC#N)cc2)sc2c1CCCCC2 | 14% | 32µM* | i | 56µM* | 1% | -3% | ?
O=c1c(O)c(-c2ccc(O)c(O)c2)oc2cc(O)ccc12 | ? | -26% | 3.2µM*! | 2.4µM* | -1% | -4% | . | APE1 dye cs=2.8µM*;EndoIV counter=232%[57.1 µM];APE1 inh-2=0.89µM*;APE1 FP inh=6%[57.1 µM];WRN helicase inh-2=1.5µM*;TO DNA binding=-11%;BLM helicase inh-2=0.86µM*
Cc1ccc(-c2nc3c(c(SCC(=O)Nc4cccc(C(=O)O)c4)n2)Cc2cccc(C)c2O3)cc1 | 1.9µM* | 4.5µM* | . | . | -3% | 1% | 14µM* | RECQ1 conf=6.5µM*;WRN helicase inh-2=2.2µM*;TO DNA binding=2.7µM*;BLM helicase inh-2=0.86µM*
O=S1(=O)CCN(Cc2ccc(Cl)c(C(F)(F)F)c2)CC1 | -13% | -6% | i | -7%[57.1 µM] | -5% | -10% | .
O=C(COC(=O)C1CC(=O)N(Cc2ccco2)C1)c1ccc(OC(=O)c2ccco2)cc1 (stereo unspecified) | -1% | 16µM* | -1% | 35µM* | -9% | -6% | ?
O=C(CCl)Nc1ccccc1Sc1ccccc1 | 0% | 8.9µM* | 0% | -1% | -2% | -5% | 13µM*
CC(C)(C)N(Cc1ccccc1)C(=O)CN1C(=O)c2ccccc2S1(=O)=O | 13% | . | . | 3% | . | . | .

Source: PubChem BioAssay (National Center for Advancing Translational Sciences (NCATS))
